These results are taken from PubChem BioAssay (NCI).

What all share (experiment): NCI-60 one-dose screen, 48 h (100 = growth as untreated, 0 = no growth, -100 = all killed)
Holding throughout (details): 10 µM unless noted

For assay [1], the system named is RPMI-8226 leukemia.
For assay [2], the system named is OVCAR-8 ovarian.
Assay [3] deals with OVCAR-5 ovarian.
The test system of assay [4] is OVCAR-4 ovarian.
Assay [5] has as its system SK-OV-3 ovarian.
Assay [6] has as its system IGROV1 ovarian.
Assay [7] relates to HS 578T breast.
The test system of assay [8] is NCI/ADR-RES ovarian.
In assay [9] the test system is T-47D breast.
For assay [10], the system named is BT-549 breast.
For assay [11], the system named is MDA-MB-435 melanoma.
The subject of assay [12] is SW-620 colon.
Assay [13] relates to MCF7 breast.
Assay [14] has as its system HCT-116 colon.
For assay [15], the system named is HCC-2998 colon.
Assay [16] deals with KM12 colon.

Each structure is given as a SMILES string. This is part of a sample that, as a whole, favours compounds with a hit. Of some 83,000 tested, about 20% had one in any assay.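 Compound tested at a single concentration for 48 hours in 96-well plates; a percent growth value below 10 was scored as active.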 Unmarked numbers belong to inactive results. Calls of active or inactive are those of the source.

For the compound `COc1ccc(-c2cc(-c3cccc4ccccc34)n3c(n2)nc2ccccc23)cc1OC`, the growth in [1] was -18.4% (active); in [2] it was 34.3%; in [3], 52.2%; in assay [4] it was 71.9%; in assay [5] it was 35.3%; in assay [6], 52.3%. Also, the growth is 46.3% in [7]; 47.4% in assay [8]; 19.2% in assay [9]; 34.6% in assay [10]; 47.3% in [11]; 29.8% in assay [12]. The growth was 15.4% in assay [13], 31.5% in assay [14], 72% in assay [15] and 68.1% in assay [16].
Regarding `COc1cnc2c(c1)C(=O)c1c-2n(CCCn2ccnc2)c(=O)c2cc(OC)c(OC)cc12`, the growth in assay [1] is -26.7% (active); in [2] it was -93.9% (active); in [3], -40.7% (active); in assay [4], -18.3% (active); in assay [5], -31.8% (active); in assay [6] it was -20.6% (active). For the same compound, the growth in assay [7] is 57.1%; in assay [8] it was 1.35% (active); in [9], -61.3% (active); in [10], -0.217% (active); in assay [11], 20.5%; in [12] it was -77.7% (active). Further, the growth is -61.8% (active) in [13], -90.2% (active) in assay [14], 24.6% in assay [15] and 27.1% in assay [16].
As to `CCNCCCn1c2c(c3cc(OC)c(OC)cc3c1=O)C(=O)c1cc(OC)cnc1-2`, the growth was -34.9% (active) in assay [1]; 14.1% in [2]; 46.2% in assay [3]; 6.87% (active) in assay [4]; -32.1% (active) in [5]; 32.3% in [6]. Moreover, the growth in [7] was 80.2%; in assay [8], 26.9%; in [9] it was -0.933% (active); in assay [10] it was 27.3%; in assay [11], 38%; in [12], 37.1%. Moreover, the growth is 0.589% (active) in assay [14], 43.4% in assay [15] and 45.4% in [16].
For `Cc1cc(=O)n2nc(-c3c[nH]c4ccccc34)sc2n1`, the growth in [1] was 128%; in assay [2] it was 98.7%; in assay [3], 101%; in [4], 104%; in assay [5], 103%; in assay [6], 89.9%. In addition, the growth in assay [7] was 96.4%; in [8], 98%; in [9], 92.2%; in assay [10], 108%; in [11] it was 103%; in assay [12], 94.4%. For the same compound, the growth in assay [13] is 73.2%; in assay [14], 109%; in assay [15], 107%; in assay [16], 101%.
For `C=CCn1c(SCC(=O)Nc2cccc(C(=O)/C=C/c3cc(OC)c(OC)c(OC)c3)c2)nc2ccccc2c1=O`, the growth was -9.52% (active) in assay [1]; -14.7% (active) in assay [2]; 17.4% in [3]; 66.5% in [4]; 132% in assay [5]; 49.3% in assay [6]. In addition, the growth in assay [7] is 82%; in [8], 27.1%; in assay [9] it was 66.4%; in assay [10], 75.9%; in assay [11], 21.7%; in [12] it was 3.18% (active). Also, the growth in assay [13] is 18.2%; in assay [14] it was -26.4% (active); in assay [15] it was 82.5%; in assay [16], 46.3%.
In the case of `COc1ccc2c(C3=C(c4cn(C)c5ccccc45)C(=O)NC3=O)coc2c1`, the growth was 11.6% in assay [1]; 41% in assay [2]; 43% in assay [3]; 79% in assay [4]; 47.6% in assay [5]; 47.2% in [6]. Moreover, the growth in assay [7] was 9.64% (active); in assay [8] it was 25.1%; in assay [9] it was 44%; in [10], 82.6%; in [11], 6.58% (active); in assay [12] it was 39%. Moreover, the growth was 24.3% in assay [13], 15.8% in [14], 28.2% in assay [15] and 32.1% in assay [16].
As for `Cn1c2ccc(Br)cc2c2c3c(c4c5cc(F)ccc5oc4c21)C(=O)N(O)C3=O`, the growth in assay [1] is 76.7%; in [2], 75.1%; in assay [3] it was 108%; in assay [4], 103%; in [5] it was 90.2%; in assay [6], 63.5%. In addition, the growth was 92.8% in [7]; 75.5% in [8]; 63% in assay [9]; 89.4% in assay [10]; 101% in assay [11]; 54.5% in assay [12]. Moreover, the results for the growth in [13], in assay [14] and in assay [16] were 41.3%, 75% and 92.6%, respectively.
Take `COc1cc2c3c(n(CCCNCC4CC4)c(=O)c2cc1OC)-c1cc2c(cc1C3=O)OCO2`: the growth was -42.8% (active) in assay [1]; -60.5% (active) in [2]; -66.8% (active) in [3]; 1.27% (active) in [4]; 8.75% (active) in assay [5]; 56% in assay [6]. For the same compound, the growth is 95.3% in assay [7]; -13.6% (active) in [8]; 50.6% in assay [9]; 66.1% in [10]; 65% in assay [11]; -20.1% (active) in assay [12]. For the same compound, the growth in assay [13] is -77.4% (active); in [14], -85.1% (active); in assay [16], 65.1%.
Consider `O=c1[nH]c2cc(Cl)ccc2n1C1CCN(c2ccc3nnc(Cl)n3n2)CC1`, for which the growth was 90.9% in assay [1]; 93.4% in assay [2]; 95.5% in assay [3]; 88.7% in assay [4]; 77.5% in assay [5]; 96.6% in assay [6]. Further, the growth in assay [7] was 87.7%; in assay [8], 99.9%; in assay [9] it was 86.6%; in assay [10] it was 94.2%; in [11], 98.4%; in [12] it was 93.4%. In addition, the growth was 81.1% in assay [13], 106% in assay [14], 100% in assay [15] and 96.5% in assay [16].
Consider `COc1ccc([C@@H]2[C@@H](O)C(=O)N2c2cc(OC)c(OC)c(OC)c2)cc1`, for which the growth in assay [1] is 20.3%; in [2], 2.57% (active); in assay [3], 24.8%; in [4], 59.3%; in [5] it was 37.2%; in assay [6], 27.9%. Further, the growth in assay [7] was 10.6%; in assay [8], 13.9%; in assay [9], 67.1%; in [10], -13.4% (active); in [11] it was -28.6% (active); in [12] it was 19.4%. In addition, the growth in [13] is 11.9%; in assay [14], 3.82% (active); in assay [15], 21.8%; in [16], 14%.
